FAS TE block = FAS thioesterase domain inhibitors, primary screen, biochemical, fluorescence intensity, uHTS. Fatty acid synthase (Homo sapiens), P49327. recombinant FAS-TE, OMFH fluorogenic substrate, fluorescence endpoint. inhibition, % at 15 µM. hit rate 0.67% among 360,000;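 active = compounds whose normalised, plate-corrected inhibition of enzyme fluorescence in the single-dose primary screen is 50% or more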
ADAM10 inh = human ADAM10 inhibitors, primary screen, biochemical, QFRET, HTS; Disintegrin and metalloproteinase domain-containing protein 10 (Homo sapiens), O14672; recombinant ADAM10, EDANS/DABCYL FRET peptide cleavage, 3 h; inhibition, % at 7 µM; hit rate 0.62% among 370,000;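 active = inhibition above a per-campaign cutoff equal to the mean of compounds falling between control-based bounds plus 3 SD, cut at about 20% in these data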
ADAM17 inh = ADAM17 inhibitors, primary screen, biochemical, QFRET; Disintegrin and metalloproteinase domain-containing protein 17 (Homo sapiens), P78536; recombinant ADAM17, EDANS/DABCYL FRET peptide cleavage; inhibition, % at 6.95 µM; AID 720648, 2013; hit rate 0.83% among 370,000;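 active = inhibition above the mean of compounds lying between control limits plus 3 SD, set per campaign, cut at about 8.5% in these data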
GRIN3A LBD mod = binders of NR3A ligand-binding domain, primary screen, biophysical, differential scanning fluorimetry, uHTS; AID 1259313, 2017; NR3A LBD differential scanning fluorimetry, Tm shift; 0% = protein alone, 100% = glycine-bound protein; Tm shift relative to glycine control, % at 25 µM; Glutamate receptor ionotropic, NMDA 3A (GRIN3A) ligand-binding domain; hit rate 2.5% among 340,000;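 active = melting temperature shift of at least 10% of the positive control shift, at one fixed dose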
aDG glyco up = activators of alpha-DG glycosylation, primary screen, uHTS, Pro5-aDG cells, AlphaScreen; alpha-DG glycosylation AlphaScreen (IIH6); 0% Pro5, 100% B10-LARGE cell signal; activation, % at 10 µM; hit rate 0.22% among 360,000;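 active = activation of at least 8% versus controls, or a plate z-score of at least 8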;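 note: Pro5 are CHO cells carrying HIG-tagged alpha-DG that lacks glycosylation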
Each line names hits and unclear results; the compound was inactive in the other large screens. Sampled rows, rich in hits. Any-hit rate of the full collection: about 4%.

O=c1nc(-c2ccccc2)c2ccccc2[nH]1	GRIN3A LBD mod 12
Nc1[nH]c(=O)[nH]c(=O)c1N=Nc1cccc(Cl)c1	GRIN3A LBD mod 16
COc1ccc(C(=O)Nc2ccc(S(=O)(=O)Nc3nccc(C)n3)cc2)cc1	none
O=C(CCc1nnc2ccc(NCc3ccco3)nn12)N1CCN(c2ccccc2)CC1	none
O=C(OCC(=O)N1CCCc2ccccc21)C1CCN(S(=O)(=O)c2cccs2)CC1	none
O=C(CC1S/C(=N\S(=O)(=O)c2ccccc2)N(c2ccccc2)C1=O)Nc1ccc(F)cc1 (configuration not stated)	GRIN3A LBD mod 10
Fc1ccc(-c2nnc3n2CCCCC3)cc1	none
NC1=NC(=O)CC(C(=O)NCCc2ccccc2)S1 (configuration not stated)	GRIN3A LBD mod 10
Cc1ccc(OCC(=O)N(Cc2cccc(F)c2)C2CCS(=O)(=O)C2)cc1 (configuration not stated)	none
CC(=O)Nc1ccc(NC(=O)c2cc(-c3ccc(C)cc3O)n[nH]2)cc1	GRIN3A LBD mod 30
O=C(CSc1ccc(Cl)cc1)Nc1ccccc1	none (no result: GRIN3A LBD mod)
N#Cc1ccccc1N/C=C/C(=O)c1ccc(Cl)cc1	GRIN3A LBD mod 36
O=C(Nc1cccc([N+](=O)[O-])c1)Nc1cccs1	GRIN3A LBD mod 19.2
O=C(Nc1ccccc1C(=O)O)c1cccc(C(=O)Nc2ccccc2C(=O)O)c1	GRIN3A LBD mod 10
COc1ccc(C2=NN(CN3C(=O)C(=O)c4ccccc43)C(c3ccc(OC)cc3)C2)cc1 (configuration not stated)	none
COc1ccc(C(=O)N/N=C(/C)c2cccc(NC(=O)C(F)(F)F)c2)cc1	GRIN3A LBD mod 10
O=C(/C=C/c1ccc(Cl)c([N+](=O)[O-])c1)Nc1ccc(NC(=O)c2ccco2)cc1	GRIN3A LBD mod 33
CN(C)c1cc(NC(=O)CN2CCOCC2)c2ccccc2n1	none (no result: ADAM10 inh, ADAM17 inh)
O=C(Nc1ccc(NC(=O)c2cccs2)cc1)c1ccco1	GRIN3A LBD mod 20
COc1cc(/C=C2/SC(=S)NC2=O)ccc1OS(=O)(=O)c1ccc(C)cc1	FAS TE block 57 (no result: ADAM10 inh, ADAM17 inh)
CCN(CC)S(=O)(=O)c1ccc(S(=O)(=O)N2CCCC(C(=O)NC3CC3)C2)cc1 (configuration not stated)	none
CN(C)c1ccc(/C=N/NC(=O)c2nnn(-c3nonc3N)c2COc2ccc(F)cc2)cc1	GRIN3A LBD mod 11
C=CCNC(=S)Nc1sc2c(c1C#N)CCCC2	none
CCN(CC)C(=O)Oc1cc(=O)n2c3c(cccc13)CCC2	GRIN3A LBD mod 20
O=C(O)c1cccc(NC(=S)NC(NC(=O)c2ccco2)C(Cl)(Cl)Cl)c1 (configuration not stated)	none
O=C(CSc1nc2ncc(Br)cc2[nH]1)c1ccc([N+](=O)[O-])cc1	none
Cc1ccc(-c2cc(C(=O)Nc3ccc(S(=O)(=O)Nc4nccs4)cc3)c3ccccc3n2)c(C)c1	ADAM10 inh 40, ADAM17 inh 20, GRIN3A LBD mod 15
Cc1c(C#N)c(N)nc2c3c(sc12)NC(=O)CC3c1ccc(Cl)cc1 (configuration not stated)	GRIN3A LBD mod 14
COc1ccccc1OCCNC(=O)C1CC(=O)N(c2cccc(SC)c2)C1 (configuration not stated)	GRIN3A LBD mod 17
O=C(NNC(=S)NCc1ccco1)c1ccc(S(=O)(=O)N2CCOCC2)cc1	none
Cc1cc(/C=N/NC(=O)C(O)(c2ccccc2)c2ccccc2)c(C)n1-c1ccc(C(=O)O)cc1	none
CC(=O)Nc1ccc(-c2csc(N/N=C\c3ccncc3)n2)cc1	GRIN3A LBD mod 15.4
O=c1[nH]c2ccc(Br)cc2o1	GRIN3A LBD mod 11.2
COc1ccc(N=C2NC(=O)/C(=C/c3ccc(O)c(OC)c3)S2)cc1	GRIN3A LBD mod 20
CCN1C(=O)[C@H]2[C@@H](c3ccc(C)cc3)N3C(=O)N(c4cccc(C)c4)C(=O)[C@@]3(Cc3ccccc3)[C@H]2C1=O	none
O=C(O)C1CCCCN1S(=O)(=O)c1ccc2ccccc2c1 (configuration not stated)	none
Cc1ccccc1COc1ccc(/C=N/NC(=O)c2nnn(-c3nonc3N)c2CN2CCC(C)CC2)cc1	GRIN3A LBD mod 87
CCc1ccc(OC(C)C(=O)Nc2ccccc2C(=O)N2CCOCC2)cc1 (configuration not stated)	none
O=C(c1ccc([N+](=O)[O-])cc1)N(c1ccccn1)c1ccccn1	none
Cc1sc2ncnc(OCC(=O)NCc3cccs3)c2c1C	none
Cc1ccc(NC(=O)c2cc3cc(OC(F)(F)F)ccc3[nH]2)cc1	none (no result: FAS TE block, aDG glyco up)
CCOc1cc(/C=N/N=C(/N)c2nonc2N)cc(Br)c1OCc1ccc(Cl)cc1	none
CCOC(=O)c1sc(/N=C/c2ccc(O)cc2O)cc1C	GRIN3A LBD mod 14
COc1ccc2nc(-c3ccc(CN4CCC5(CC4)CNc4ccccc45)cc3)c(-c3ccccc3)nc2c1	none (no result: FAS TE block, GRIN3A LBD mod, aDG glyco up)
COc1cc(C(=O)Nc2ccc(NC(=O)c3cccc(Cl)c3)nc2)cc(OC)c1OC	GRIN3A LBD mod 27
COC(=O)c1ccc(NC(=S)Nc2ccc(O)cc2)cc1	GRIN3A LBD mod 20.2
O=C(NNc1ccc(O)cc1)c1ccc(Br)cc1	none
Cc1ccc2nc(-c3ccc(NC(=S)NCC(C)(C)CN(C)C)cc3)sc2c1	none
COc1ccccc1Oc1cn[nH]c1-c1ccc(O)cc1O	none
COc1ccc(OC)c(S(=O)(=O)n2nc(-c3ccccc3)cc2N)c1	GRIN3A LBD mod 22
CC(C)C[C@@]12C(=O)N(c3cccc(Cl)c3)C(=O)N1[C@H](c1ccc(F)cc1)[C@@H]1C(=O)N(C3CCCCC3)C(=O)[C@@H]12	FAS TE block 84
O=C(NCc1ccccc1)C1CCN(c2nc(-c3ccccc3)nc3c2CCC3)CC1	none
O=C(Nc1ccc2nc(-c3cccs3)[nH]c2c1)c1cccs1	GRIN3A LBD mod 26
FC(F)(F)c1cccc(NC(=S)Nc2ccc(Cl)c(Cl)c2)c1	GRIN3A LBD mod 19.5
Cc1cc(CNC(=O)c2cccc3c2C(=O)c2ccc(-c4ccc(F)cc4OCc4ccccc4)cc2S3(=O)=O)c(C(F)(F)F)o1	GRIN3A LBD mod 17
CC1Cc2ccccc2N1S(=O)(=O)c1cccc(C(=O)NCCCO)c1 (configuration not stated)	none
COc1ccc(N(CC(=O)Nc2ccccc2OC)S(=O)(=O)c2ccccc2)cc1Cl	none
O=C1OC(/C=C/c2ccc(Cl)cc2)=NC/1=C/c1ccco1	none
CCN(Cc1ccc2c(c1)OCCO2)C(=O)CN1C(=O)NC2(CCCCC2)C1=O	none
O=C(O)c1sccc1S(=O)(=O)N1CCOCC1	GRIN3A LBD mod 10.6
COc1ccc(NC(=O)CSc2nnc(-c3cccc(O)c3)o2)cc1	GRIN3A LBD mod 13.9
CC(=O)c1ccc(NC(=S)Nc2ccc(Br)c(Cl)c2)cc1	GRIN3A LBD mod 29
CNC(=O)c1ccc(NC(=O)Nc2ccccc2)cc1	GRIN3A LBD mod 25.5
CCOc1cccc2sc(Nc3nc4ccc(NC(C)=O)cc4s3)nc12	GRIN3A LBD mod 26
COc1c(Cl)cc(Cl)cc1/C=C/C(=O)c1ccc(NC(=O)c2cccs2)cc1	GRIN3A LBD mod 30

From PubChem
